Source: PubChem BioAssay
Activity calls are given as the source filed them.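 How the source made its calls, unless noted: active means visually confirmed hit in the image check and inhibition above 20%; inconclusive means visually confirmed hit but inhibition not above 20%; inactive means no visual hit in the image check.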

Columns and labels:
[1] = inhibitors of TNFa-induced NFkB p65 translocation, primary screen, imaging, HUVEC, MLSMR starter and 10KST1 sets (AID 438;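 active means inhibition above 20% together with a positive visual image hit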;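 further: compound added about 3h40 before a 20 min TNFalpha stimulation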;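 on inhibition: signal is the nuclear over cytoplasmic p65 intensity ratio per well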); conditions: HUVEC TNFa-induced p65 nuclear translocation; cell count: measured here: nuclei count (cytotoxicity indicator), at 2.08 µM; inhibition: at 2 µM, stronger effect = higher value, 0% TNFa-plus-vehicle, 100% no-TNFa wells
[2] = inhibitors of mutant huntingtin aggregation, primary screen, imaging, exon1htt(103Q)mCFP cells, high-content imaging (AID 483;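 active means visual image review flags a hit and inhibition of aggregation exceeds 20%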;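 further: compound exposure lasted 3 days before fixation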;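 on nuclei count: percent of the per-plate median nuclei count of sample wells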); conditions: exon1htt(103Q)mCFP cell line, aggregate imaging, at 2 µM; inhibition of aggregation: stronger effect = higher value; nuclei count: measured here: cell count, toxicity
[3] = inhibitors of E-selectin induction by TNFa, primary screen, imaging, HUVEC, immunofluorescence, MLSMR starter and 10KST1 sets (AID 487); conditions: HUVEC TNFalpha-induced E-selectin immunofluorescence imaging, at 2 µM; inhibition: stronger effect = higher value; nuclei count: measured here: cell number, toxicity;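 on inhibition: signal is fraction of cell area covered by stained E-selectin grains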;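 on nuclei count: 100% = median nuclei count of all wells on the same plate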
[4] = target: Voltage-gated potassium channel subunit beta-2 (Rattus norvegicus) (UniProt P62483); assay: KvBeta enzyme negative modulators, primary screen, biochemical, NADPH fluorescence (AID 622;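 active means fluorescence slope higher than the sample average by over 3 SD, cut at about -0.22 in these data, passing the limit was not always enough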;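 further: slope of raw intensity against log time taken from 70 to 1610 s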); conditions: recombinant KvBeta, 4-cyanobenzaldehyde reduction, at 10 µM, stronger effect = higher value
Chain of Voltage-gated potassium channel subunit beta-2 (Rattus norvegicus) (P62483 whole entry, looked up): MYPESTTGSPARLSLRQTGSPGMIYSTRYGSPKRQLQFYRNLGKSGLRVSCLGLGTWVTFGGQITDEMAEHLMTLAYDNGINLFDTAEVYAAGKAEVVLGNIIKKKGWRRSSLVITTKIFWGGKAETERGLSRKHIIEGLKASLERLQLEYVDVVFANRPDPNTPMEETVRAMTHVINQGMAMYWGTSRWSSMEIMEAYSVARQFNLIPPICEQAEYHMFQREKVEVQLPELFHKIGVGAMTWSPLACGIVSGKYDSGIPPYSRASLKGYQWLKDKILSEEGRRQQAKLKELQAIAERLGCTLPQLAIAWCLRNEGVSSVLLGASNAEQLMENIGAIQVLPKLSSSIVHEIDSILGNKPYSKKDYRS

[5] = target: Voltage-gated potassium channel subunit beta-2 (Rattus norvegicus) (UniProt P62483); assay: KvBeta positive modulators, primary screen, biochemical, NADPH fluorescence (AID 623;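 active means NADPH fluorescence slope more negative than the mean of all samples by about 3 SD, 99.7% confidence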;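 further: fluorescence intensity change per second fitted from 20 to 320 s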); conditions: Recombinant KvBeta, NADPH fluorescence decrease slope, 10 min; at 10 µM; stronger effect = lower value
[6] = target: Alpha-2C adrenergic receptor (Homo sapiens) (UniProt P18825); assay: modulators of alpha2C/GIRK thallium flux, primary screen, cell-based, HEK293 alpha2C/GIRK1/2 (AID 624;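 active means fluorescence slope after compound addition differing from the mean of all screened samples at 99.7% confidence, in either direction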;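 further: slope of fluorescence ratio to pre-addition baseline per second over 15 to 24 s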); conditions: thallium flux BTC fluorescence, at 10 µM, actives lie on both sides
Chain of Alpha-2C adrenergic receptor (Homo sapiens) (P18825 whole entry, looked up): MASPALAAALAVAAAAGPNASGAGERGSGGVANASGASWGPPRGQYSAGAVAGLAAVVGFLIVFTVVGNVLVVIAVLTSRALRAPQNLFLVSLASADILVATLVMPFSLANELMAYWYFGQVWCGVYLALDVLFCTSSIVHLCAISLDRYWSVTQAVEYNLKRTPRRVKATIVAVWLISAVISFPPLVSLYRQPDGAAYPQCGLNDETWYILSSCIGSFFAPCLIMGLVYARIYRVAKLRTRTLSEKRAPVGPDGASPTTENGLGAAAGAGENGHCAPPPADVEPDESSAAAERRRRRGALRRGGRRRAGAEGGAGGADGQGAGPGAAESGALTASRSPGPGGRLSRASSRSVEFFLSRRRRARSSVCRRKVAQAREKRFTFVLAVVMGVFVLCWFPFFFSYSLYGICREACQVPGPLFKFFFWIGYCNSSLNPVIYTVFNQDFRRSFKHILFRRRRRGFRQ

[7] = inhibitors of Sendai virus-induced IRF3 signaling, primary screen, TLR/RLR signaling modifier project, cell-based, Sendai virus stimulus, luciferase, 10K MLSCN set (AID 602276;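 active means inhibition at or above 50% at 10 µM; inactive means inhibition below 50%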;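 further: firefly luciferase from ISG56 promoter only with Renilla not read in this screen; 0% = Sendai virus plus DMSO and 100% = medium plus DMSO without virus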); conditions: HEK293 RL24 IRF3 luciferase reporter, at 10 µM, stronger effect = higher value
[8] = inhibitors of poly I:C-induced TLR3 signaling, primary screen, cell-based, poly I:C stimulus, luciferase, 10K MLSCN set (AID 602277;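 active means inhibition of the reporter signal at or above 50%; inactive means inhibition below 50%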); conditions: HEK293-TLR3 RL24 IRF3 luciferase reporter, at 10 µM, stronger effect = higher value

SMILES	cell count [1]	inhibition [1]	inhibition of aggregation [2]	nuclei count [2] [%]	inhibition [3]	nuclei count [3] [%]	fluorescence slope [4]	NADPH fluorescence slope [5]	slope [6]	inhibition [7]	inhibition [8]
NC(=O)C1CCN(C(=O)c2cc3n(n2)C(C(F)(F)F)CC(c2ccco2)N3)CC1 (stereo not drawn)	537	-5.4% (inactive)	2.5% (inactive)	93.4	-83.5% (inactive)	100	-0.543 (inactive)	1.2e-05 (inactive)	0.00594 (inactive)	18.6% (inactive)	24.2% (inactive)
O=c1cc(CN2CCN(c3ccc(F)cc3)CC2)nc2sccn12	280	3.4% (inactive)	19.5% (inactive)	95	-8.5% (inactive)	109	-0.477 (inactive)	2.3e-05 (inactive)	0.00346 (inactive)	-6.74% (inactive)	0.252% (inactive)
CC(C)CNS(=O)(=O)c1ccc(CCC(=O)NCc2ccco2)cc1	572	33.1% (active)	7% (inactive)	85	-57.5% (inactive)	137	-0.511 (inactive)	1.9e-05 (inactive)	0.00549 (inactive)	11.1% (inactive)	14.7% (inactive)
COc1ccc(OC)c(-n2nnnc2SCC(=O)NCc2ccc3c(c2)OCO3)c1	324	-12.5% (inactive)	-18.9% (inactive)	101	-26.8% (inactive)	109	-0.604 (inactive)	-1.7e-05 (inactive)	0.00401 (inactive)	18% (inactive)	-14.2% (inactive)
Cc1cc2c(=O)n(Cc3ccco3)c(SCC(=O)NCc3ccco3)nc2s1	502	3.1% (inactive)	3.2% (inactive)	84	-50% (inactive)	82.5	-0.393 (inactive)	1.9e-05 (inactive)	0.00738 (inactive)	14.9% (inactive)	17.7% (inactive)
CCC(=O)N1C(=O)CCN(C(C)=O)c2ccccc21	454	11.3% (inactive)	-2.5% (inactive)	109	-39.7% (inactive)	130	-0.381 (inactive)	2.5e-05 (inactive)	0.0091 (inactive)	13.1% (inactive)	20.6% (inactive)
Cc1c(C)c2ccc(OC3CCCCC3=O)cc2oc1=O (stereo not drawn)	573	-9.2% (inactive)	-0.8% (inactive)	120	38.5% (inactive)	134	-0.175 (inactive)	-2e-05 (inactive)	0.0054 (inactive)	-2.48% (inactive)	-14.3% (inactive)
C(#Cc1ccccc1)Cn1nnc2ccccc21	288	18% (inactive)	11.6% (inactive)	73.2	-5% (inactive)	103	-0.336 (inactive)	-2.1e-05 (inactive)	0.00582 (inactive)	-41.6% (inactive)	-170% (inactive)
CCOc1ccc(OCC)c(NC(=O)CN2CCN(C(=O)c3ccco3)CC2)c1	554	-19.4% (inactive)	-12.3% (inactive)	122	-77.5% (inactive)	102	-0.546 (inactive)	1.9e-05 (inactive)	0.00515 (inactive)	-15.6% (inactive)	-16.4% (inactive)
CC1Cc2ccccc2N1Cc1cc(=O)n2ccsc2n1 (stereo not drawn)	453	-5.7% (inactive)	-2.2% (inactive)	96.8	-157% (inactive)	121	-0.581 (inactive)	-2e-05 (inactive)	0.00674 (inactive)	1.61% (inactive)	20.7% (inactive)
Clc1ccccc1OCCCCn1ccnc1	425	-0.2% (inactive)	-10.9% (inactive)	97.3	14.5% (inactive)	106	-0.464 (inactive)	-5.3e-05 (inactive)	0.0106 (active)	-3.32% (inactive)	5.03% (inactive)
CCOC(=O)Nc1ccc2c(CN3C(=O)NC4(CCCC4)C3=O)cc(=O)oc2c1	744	3.5% (inactive)	-24.7% (inactive)	99.9	-149% (inactive)	153	-0.229 (inactive)	-2.4e-05 (inactive)	0.00554 (inactive)	0.299% (inactive)	-13.9% (inactive)
COc1ccc(NC(=O)c2oc3ccccc3c2NC(=O)c2ccco2)cc1	317	-4.8% (inactive)	23.6% (inactive)	95.9	-4.1% (inactive)	95.1	-0.411 (inactive)	2.7e-05 (inactive)	0.00551 (inactive)	-10.3% (inactive)	-48.1% (inactive)
